Experimental data: PubChem BioAssay
Calls of active or inactive are those of the source. Unless noted, no rule for the calls is given here.

Experiments:
[1] = liver-stage malaria parasite load reduction – cell-based, known kinase inhibitor set, luminescence, hepatoma host viability (AID 624392); settings: Plasmodium liver stage in hepatoma cells, luciferase luminescence, concentration not given here; liver cell % of control: measured here: host liver cell viability; parasite % of control: stronger effect = lower value;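 also: infected cells incubated roughly two days before readout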
[2] = altered dexamethasone sensitivity, NF-kB reporter, cell-based, luciferase, IL-1B stimulus (AID 624486); settings: IL-1B + dexamethasone, luminescence; percent of negative control (+Dex): actives lie on both sides, concentration not given here; z-score: measured here: IL-1B alone, no Dex;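 as to percent of negative control (+Dex): 100% = mean signal of vehicle control wells on the plate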
[3] = C. elegans survival during P. aeruginosa infection – whole organism (AID 651566);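 also: tested at 14 µM; sign flipped so higher z means a lower ratio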; settings: C. elegans killed by P. aeruginosa, survival ratio
[4] = pro-inflammatory signaling induction in mouse macrophages – cell-based, murine, luminescence (AID 652131); settings: murine macrophage pro-inflammatory reporter, stronger effect = higher value
[5] = molecular target: Cellular tumor antigen p53 (Homo sapiens) (UniProt P04637); assay: GFP-p53 level modulators in HPV16+ cells – imaging, known kinase inhibitor set, EGFP/DsRed ratio (AID 1053116); settings: GFP-p53 stability, stronger effect = higher value; EGFP object count: measured here: GFP-p53 positive objects count;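 also: cells exposed to compounds for 24 h at 37 °C before reading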
[6] = inducers of IRF3 signaling, differentiated THP-1 – cell-based, PMA-stimulated THP-1, luminescence (AID 1053176); settings: PMA-differentiated THP-1, IRF3 reporter luminescence; stronger effect = higher value
[7] = MELAS cybrid and Rieske KO viability enhancers – cell-based, MELAS cybrids, Rieske KO mouse fibroblasts, CellTiter-Glo, primary screen (AID 1508586;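 active = mean z-score across replicates of 1.96 or higher in either the MELAS or the Rieske mutant cell line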;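 also: z relative to plate mean and SD of compound and empty wells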); settings: low glucose
[8] = MELAS cybrid survival, CellTiter-Glo 48 h, stronger effect = higher value
[9] = Rieske KO mouse fibroblast survival, CellTiter-Glo 72 h

Chain of Cellular tumor antigen p53 (Homo sapiens) (P04637 whole entry, looked up): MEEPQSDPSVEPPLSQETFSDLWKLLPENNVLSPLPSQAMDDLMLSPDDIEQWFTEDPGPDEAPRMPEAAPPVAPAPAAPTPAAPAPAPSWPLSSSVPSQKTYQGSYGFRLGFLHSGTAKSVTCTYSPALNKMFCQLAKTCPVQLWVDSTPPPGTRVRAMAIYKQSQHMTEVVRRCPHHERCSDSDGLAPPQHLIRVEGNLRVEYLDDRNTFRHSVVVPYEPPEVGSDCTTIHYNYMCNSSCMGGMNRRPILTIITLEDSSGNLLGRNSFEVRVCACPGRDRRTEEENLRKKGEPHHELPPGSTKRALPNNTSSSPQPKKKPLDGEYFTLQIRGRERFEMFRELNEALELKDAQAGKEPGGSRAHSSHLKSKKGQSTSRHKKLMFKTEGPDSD

SMILES | liver cell % of control [1] | parasite % of control [1] | percent of negative control (+Dex) [2] | z-score [2] | z-score [3] | z-score [4] | EGFP object count [5] | EGFP/DsRed ratio [5] | fraction signal [6] | z-score [7, 8] | z-score [7, 9]
Cc1cccc2c(N=Nc3ccc(S(N)(=O)=O)cc3)c(O)[nH]c12 | 89.8% | 131% (inactive) | 111% (inactive) | 1.54 | -0.125 (inactive) | -0.036 (inactive) | 3.5 | 0.095 (inactive) | -0.0075 (inactive) | 0.912 (inactive) | -0.47
FC(F)(F)c1cccc(Nc2nccc(-c3cnn4nc(-c5ccccc5)ccc34)n2)c1 | 97.2% | 79.6% (inactive) | 86.5% (inactive) | -0.085 | 1.3 (inactive) | -0.793 (inactive) | 4.5 | 0.154 (inactive) | -0.0005 (inactive) | 1.22 (inactive) | -0.183
C[C@@H](Oc1cc(-n2cnc3ccc(OCC4CCN(C)CC4)cc32)sc1C(N)=O)c1ccccc1C(F)(F)F | 80.7% | 130% (inactive) | 98.5% (inactive) | -0.76 | -1.17 (inactive) | -2 (inactive) | 12 | 0.346 (inactive) | -0.0025 (inactive) | 0.571 (inactive) | 0.279
CCCCCNC(=O)C1CCCN2C(=O)CCC(NC(=O)C(Cc3ccc(OP(=O)(O)O)cc3)NC(C)=O)C(=O)N12 (stereo not drawn) | 106% | 50.1% (inactive) | 99% (inactive) | 0.695 | – | – | 3.5 | 0.227 (inactive) | -0.007 (inactive) | – | –
Cn1cc(C2=C(c3cn(C)c4ccc(Cl)cc34)C(=O)NC2=O)c2ccccc21 | 77% | 33.5% (inactive) | 114% (inactive) | -1.06 | – | – | 156 | 0.929 (active) | -0.0075 (inactive) | – | –
Cn1c(=O)c(Oc2ccc(F)cc2F)cc2cnc(NC(C)(C)CO)nc21 | 114% | 73.2% (inactive) | 106% (inactive) | 1.07 | – | – | 3 | 0.148 (inactive) | 0.023 (inactive) | – | –
Cc1ccc(C)c(C2=C(c3cn(C)c4ccccc34)C(=O)NC2=O)c1 | 166% | 33% (inactive) | 102% (inactive) | -1.65 | – | – | 33.5 | 0.361 (inactive) | 0.0035 (inactive) | – | –
COc1ccc(C2=C(c3cn(C)c4ccccc34)C(=O)NC2=O)cc1 | 131% | 39.3% (inactive) | 108% (inactive) | -0.1 | – | – | 5.5 | 0.214 (inactive) | -0.0115 (inactive) | – | –
Cc1ccc(C(=O)NC2CC2)cc1-c1ccc2[nH]ncc2c1 | 103% | 126% (inactive) | 102% (inactive) | 0.41 | 0.325 (inactive) | -0.645 (inactive) | 3.5 | 0.141 (inactive) | 0.0035 (inactive) | -0.239 (inactive) | -0.0886
O=C1NC(=NCCc2ccc(Cl)cc2)SC1=Cc1ccc2ncccc2c1 | 108% | 53.8% (inactive) | 95% (inactive) | 0.425 | – | – | 6.5 | 0.259 (inactive) | -0.0075 (inactive) | – | –
O=C1NC(=O)C(=Cc2ccc3ncccc3c2)S1 | 98% | 60.7% (inactive) | 126% (active) | 3.21 | – | – | 5 | 0.206 (inactive) | 0.005 (inactive) | – | –
Cn1cc(C2=C(c3cccc([N+](=O)[O-])c3)C(=O)NC2=O)c2ccccc21 | 86.9% | 3.57% (inactive) | 106% (inactive) | -2.63 | – | – | 14 | 0.255 (inactive) | 0.0015 (inactive) | – | –
Cn1cc(C2=C(c3cn(C)c4cc(Cl)ccc34)C(=O)NC2=O)c2ccccc21 | 82.6% | 48.4% (inactive) | 126% (active) | -0.405 | – | – | 31 | 0.0945 (inactive) | -0.009 (inactive) | – | –
CON=C1NC(=O)C(=Cc2ccc3ncccc3c2)S1 | 89.4% | 71.6% (inactive) | 113% (inactive) | 2.23 | – | – | 3.5 | 0.0939 (inactive) | -0.005 (inactive) | – | –
Cn1cc(C2=C(c3ccccc3[N+](=O)[O-])C(=O)NC2=O)c2ccccc21 | 80.1% | 121% (inactive) | 147% (active) | -1.21 | – | – | 19 | 0.315 (inactive) | 0.0035 (inactive) | – | –
CS(=O)(=O)CCn1c(=O)c(Oc2ccc(F)cc2F)cc2cnc(NC3CCOCC3)nc21 | 122% | 63% (inactive) | 99% (inactive) | 0.47 | – | – | 2 | 0.0579 (inactive) | 0.0015 (inactive) | – | –
